The list is not random: actives were taken first. Their share in the collection is about 19%.
HT1080-NT tox: qHTS for induction of synthetic lethality in tumor cells producing 2HG: qHTS for the HT-1080-NT fibrosarcoma cell line; HT-1080-NT fibrosarcoma viability, CellTiter-Glo ATP luminescence, 48 h; Potency, µM (doses to about 46.1 µM), for the others: at the top dose activity, negative = less viability, hits mostly cytotoxic; 360,000 tested, 1.6% active;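 note: NT is the 2HG producing partner of a matched IDH1 knockdown line; potency is the fitted concentration of half-maximal effect; 0% = DMSO-treated cells and -100% = media-only wells without cells; nearly all actives have a fitted effect of over 55% in size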
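Viability by CellTiter-Glo luminescence after 48 h compound exposure at 37C of HT-1080-NT cells (750/well, RPMI, 5% FBS). % activity scaled between DMSO wells and medium-only wells, then curve-fitted and categorized by curve class.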
DT40 TDP1 CPT: qHTS for Inhibitors of human tyrosyl-DNA phosphodiesterase 1 (TDP1): qHTS in cells in presence of CPT; chicken DT40 Tdp1-/-;hTDP1 cells + 20 nM CPT, ATP luminescence, 48 h; Potency, µM (top dose mostly 46.2 µM), for inactives: top-dose activity change, negative = growth inhibition, actives largely listed as inhibitors; 420,000 tested, 12% active; note: potency is the fitted concentration of half-maximal effect; nearly all actives have a fitted effect of over 55% in size
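Cell growth measured by CellTiter-Glo luminescence after a minimum 48 h, 37 C compound exposure with 20 nM CPT in Tdp1-knockout DT40 cells stably expressing hTDP1, seeded 400/well; qHTS titration format.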
IL-1B inflam inh: qHTS for Inhibitors of Inflammasome Signaling: IL-1-beta AlphaLISA Primary Screen; THP-1 LPS/ATP IL-1B secretion, AlphaLISA, 16 h; hits give low values; activity change, % at 57.5 µM; 360,000 tested, 4.7% active; AID 743279, 2014; in the data active = activity change below about -50%; inconclusive = mostly about -30% to -49%
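THP-1 cells pretreated 1 hr with compounds (up to 57.5 uM final), then stimulated with LPS (250 ng/mL final) plus ATP (1.25 mM final); secreted IL-1B measured by AlphaLISA after 16 hr, decreased signal indicating inhibition.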
ELG1 DNA repair: qHTS screen for small molecules that inhibit ELG1-dependent DNA repair in human embryonic kidney (HEK293T) cells expressing luciferase-tagged ELG1; AID 504467, 2011; Potency, µM (highest dose often 46.1 µM), inactives show at the highest dose activity change, negative = inhibition, most hits filed as inhibitors; HEK293T ELG1-luciferase reporter, luminescence, 16 h; DNA damage induced by 5-fluorouridine; 330,000 tested, 2.3% active; note: potency is the fitted concentration of half-maximal effect; nearly all actives have a fitted effect of over 55% in size
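DMSO vehicle served as the neutral condition. Each well held 2,000 cells given 5-fluorouridine plus compound; after 16 hr at 37 °C/5% CO2, ONE-Glo was added and luciferase measured 30 min later.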
TDP1 cell noCPT: qHTS for Inhibitors of human tyrosyl-DNA phosphodiesterase 1 (TDP1): qHTS in cells in absence of CPT; DT40 Tdp1-/- hTDP1 cells, no CPT, ATP luminescence, 48 h; Potency, µM (doses to about 46.2 µM), for the others: at the highest dose activity change, negative = growth inhibition, hits mostly inhibitors; 420,000 tested, 15% active; note: potency is the fitted concentration of half-maximal effect; nearly all actives have a fitted effect of over 55% in size
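Compound effects on proliferation are scored in DT40 Tdp1-/-;hTDP1 cells in the absence of CPT. ATP levels (CellTiter-Glo luminescence) are recorded after a ≥48 hr, 37 °C incubation.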
HT1080 IDH1KD tx: qHTS for induction of synthetic lethality in tumor cells producing 2HG: qHTS for the HT-1080-IDH1KD cell line | HT-1080 IDH1 knockdown viability, ATP luminescence, 48 h | Potency, µM (highest dose often 46.1 µM), inactives show at the top dose activity, negative = toxicity, actives largely listed as cytotoxic | 360,000 tested, 2% active;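 note: potency is the fitted concentration of half-maximal effect; 0% = DMSO wells and -100% = cell-free medium wells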
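After a 2 h attachment period, IDH1KD HT-1080 cells took pin-transferred compound for 48 h at 37 °C; ATP-based luminescence after 10 min room-temperature reagent incubation reported viability.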
Active calls of the source: *; ? = inconclusive; · = no result given; ! = not confirmed by another sample. Unless noted, calls come from the whole dose curve; as a rule, active = well fitted curve in the direction sought with a large enough effect; inconclusive = small, poorly fitted or top-dose-only effect, or another doubt; inactive = no such curve, though single readings can be large; an effect the other way counts as inactive or inconclusive. Unless noted, % is set by controls: 0 for no effect and ±100 for the full control effect.

SMILES	HT1080-NT tox	DT40 TDP1 CPT	IL-1B inflam inh	ELG1 DNA repair	TDP1 cell noCPT	HT1080 IDH1KD tx
COc1nnc(-c2ccc(N3CCCCC3)c(NC(=O)c3ccccc3)c2)c2ccccc12	·	?	·	·	15µM*	·
COC(=O)C1=C(c2ccc(-c3ccccc3)c(F)c2)C[C@@H]2CC[C@H]1N2C(=O)NCCO	9%	?	-6	-3%	21µM*	-1%
COc1ccccc1N1CCN(Cc2ccc(SC)cc2)CC1	-4%	16µM*	-6	-22%	21µM*	-2%
Nc1ccc(CCN2CCCC2)cc1	11%	7%	2	-2%	1%	8%
COc1cccc(-n2c(/C=C/c3cccc(C)c3)nc3ccccc3c2=O)c1	·	?	·	·	23µM*	·
C[C@]12CCC3C(CC[C@H]4C[C@H](O)CC[C@]34C)C1C[C@@H](O)[C@H]2O (some centres undefined)	-10%	?	3	·	?	-1%
CCn1c(O)c(/C=N/NC(=O)c2ccncc2)c(=O)[nH]c1=S	-6%	-7%	-10	27%	-13%	-7%
CCOC(=O)c1cnc2c(ccc3ccccc32)c1Nc1ccc(N(C)C)cc1	·	15µM*	·	·	?	·
COC(=O)C1=C(c2cc3ccccc3o2)C[C@@H]2CC[C@H]1N2C(=O)NCc1ccc(F)cc1	-27%	?	-14	·	·	?
CCCCn1c(C)c(C(=O)OCC)c2c(CN3CCCC3)c(O)ccc21	?	18µM*	-79*	-27%	12µM*	-30%
CCc1cccc(CC)c1N(COC)C(=O)CCl	·	21µM*!	-19	·	?	·
O=C1CN=C(c2ccccc2)c2ccccc2N1Cc1ccc(C(F)(F)F)cc1	7%	22µM*	5	-6%	?	-28%
COc1cccc(C2SCC(=O)Nc3c2c(C)nn3-c2ccc(C)c(Cl)c2)c1OC (centres undefined)	·	21µM*	·	·	21µM*	·
COc1cccc(-n2c(CN3CCOCC3)nc3ccc([N+](=O)[O-])cc3c2=O)c1	6%	?	11	?	6%	6%
CCOC(=O)c1cc2cc(OC)ccc2n1C1CCN(Cc2ccccc2)CC1	?	?	29	·	?	-26%
CC(C(O)c1ccccc1)N(C)CCOC(c1ccccc1)c1ccccc1 (centres undefined)	·	12µM*	·	·	15µM*	·
CCc1cc2c(cc1-c1csc(C/C(N)=N/O)n1)C(C)(C)CCC2(C)C	?	?	-19	·	18µM*	?
CC(C)[N+]12CCC(CC1)C(C(O)(c1ccccc1)c1ccccc1)C2 (centres undefined)	-5%	-11%	-1	-6%	-21%	3%
COc1ccc(O)c2c(=O)c3c(OC)cc4c(c3oc12)C1C=COC1O4 (centres undefined)	?	1.3µM*	21	-29%	0.92µM*	3%
CC1=CP(=O)(Oc2ccc([N+](=O)[O-])cc2)CC1 (centres undefined)	0%	-23%	1	·	-3%	4%
CCCCCn1c(=O)c(C(=O)Nc2ccccc2N)c(O)c2ccccc21	0%	?	7	-14%	21µM*	9%
Cc1ccc(NC(=O)N2CCN(c3cc(-c4noc(C)n4)ccc3C)CC2)c(F)c1	·	?	·	·	16µM*	·
N[C@@H](Cn1cc(I)c(=O)[nH]c1=O)C(=O)O	·	9%	·	·	-4%	·
CC(C)CCN(N=O)[C@@H](Cc1ccccc1)CN(N=O)[C@@H](Cc1ccccc1)CN(C)N=O	-7%	?	?	2%	?	-23%
O=C1NCN(c2ccccc2)C12CCN(C(c1ccnc3ccccc13)c1nnnn1Cc1ccccc1)CC2 (centres undefined)	?	?	-51*	·	?	-28%
SMILES	HT1080-NT tox	DT40 TDP1 CPT	IL-1B inflam inh	ELG1 DNA repair	TDP1 cell noCPT	HT1080 IDH1KD tx
CN1CCc2nc3sc(C#N)c(N)c3c(-c3cccs3)c2C1	-1%	?	-8	-16%	21µM*	-6%
CCOC(=O)[C@]12Cc3ccccc3[C@H]1N(Cc1ccccc1)C(=O)c1cc(OC)ccc12	?	?	-13	·	18µM*	?
N#Cc1cccc(NC(=O)N2CCCC3(CCN(C(=O)Oc4ccccc4)CC3)C2)c1	·	1%	·	·	-12%	·
CCOC(=O)C1(CCc2ccccc2)CCN(Cc2ccc(NC(C)=O)cc2)CC1	-2%	?	-6	-25%	?	-4%
COc1ccc(-n2nnnc2C(c2cccs2)N2CCC(n3c(=O)[nH]c4ccccc43)CC2)cc1 (centres undefined)	?	12µM*	-25	·	13µM*	?
NC(Cc1ccc(O)cc1)C(=O)NN=Cc1ccc(N(CCCl)CCCl)cc1 (centres undefined)	?	8.2µM*	-2	·	13µM*	-9%
COc1ccc(C(=O)C2CCCN(CC3CCCCC3)C2)cc1OC (centres undefined)	1%	?	-11	·	?	8%
CC1=CC(=C2C(=O)NC(=O)NC2=O)C=C(C(F)(F)F)N1C(C)C	14%	-1%	-3	17%	2%	5%
O=C(Cc1c[nH]c2ccccc12)NNCc1ccc(N(CCCl)CCCl)cc1	-7%	0.52µM*	16	·	0.92µM*	-15%
O=[N+]([O-])c1c(Cl)cccc1-c1c[nH]cc1Cl	·	21µM*	·	·	15µM*	·
COc1ccc(-n2nnnc2C(c2cccc3ccccc23)N2CCC3(CC2)C(=O)NCN3c2ccccc2)cc1 (centres undefined)	-15%	-93%	?	·	9.2µM*	-21%
CN(C)c1ccc(NC(=O)Oc2ccccc2)cc1	9%	-17%	-6	?	-16%	12%

Source: PubChem
